Here are results for eleven compounds from PMC5540273 (PLoS ONE, 2017).

Each structure is given as a SMILES string.

What all share (details): concentration: 1 μM, replicates: in singlicate; n = 1
Test [1] concerns HIPK3.
The test system of test [2] is HIPK4.
The subject of test [3] is HPK1.
In test [4] the test system is HUNK.
The test system of test [5] is ICK.
The subject of test [6] is IGF1R.
Test [7] has as its system T1, IKK-alpha.
T1 construct: gene CHUK

Test [8] concerns T2, IKK-beta.
T2 construct: gene IKBKB

Test [9] has as its system T3, IKK-epsilon.
T3 construct: gene IKBKE

The test system of test [10] is INSRR.
Test [11] concerns INSR.
Test [12] has as its system IRAK1.
The test system of test [13] is IRAK3.
Test [14] has as its system IRAK4.
For test [15], the system named is ITK.
The subject of test [16] is JAK1(JH1domain-catalytic).
For test [17], the system named is JAK1(JH2domain-pseudokinase).
The subject of test [18] is JAK2(JH1domain-catalytic).
Test [19] deals with JAK3(JH1domain-catalytic).
The subject of test [20] is T4, JNK1.
T4 construct: gene MAPK8
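Further: KINOMEscan kinase panel screen.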

Turning to `Cn1c(=O)c(F)c(Nc2ccc(I)cc2F)c2c(=O)n(OC[C@H](O)CO)cnc21`, the “%Inh” value in test [1] amounted to 0%; in test [2] it was 81%; in test [3], 0%; in test [4], 0%; in [5], 0%; in [6] it was 0%. Moreover, the “%Inh” value in test [7] was 0%; in test [8], 0%; in test [9], 0%; in test [10], 0%; in test [11] it was 5%; in test [12], 0%. For the same compound, the “%Inh” value was found to be 0% in test [13]; 0% in test [14]; 3% in test [15]; 2% in [16]; 14% in test [17]; 9% in [18]. Also, the entries for the “%Inh” value in test [19] and in test [20] were 1% and 18%, respectively.
`CC(C)(C)c1ccc(C(=O)Nc2cn3cc(-c4ccccc4)ccc3n2)cc1`: the “%Inh” value in test [1] is recorded as 20%; in test [2] it was 0%; in [3], 0%; in test [4], 9%; in [5], 0%; in [6] it was 0%. Besides, the “%Inh” value in test [7] worked out at 5%; in test [8], 6%; in test [9], 0%; in test [10], 0%; in test [11], 0%; in test [12] it was 17%. Further, the “%Inh” value in test [13] is given as 12%; in test [14] it was 13%; in [15] it was 12%; in [16], 12%; in test [17], 42%; in test [18], 0%. Also, the “%Inh” value in test [19] is 0%; in test [20], 13%.
For `Nc1ncnc2c1ncn2-c1cccc(F)c1` [SKF-97560], the “%Inh” value is reported as 14% in test [1]; 6% in test [2]; 23% in [3]; 10% in [4]; 6% in [5]; 1% in test [6]. Besides, the “%Inh” value in test [7] stood at 13%; in test [8], 19%; in test [9], 23%; in test [10], 0%; in test [11], 9%; in test [12] it was 33%. Further, the “%Inh” value in test [13] came out at 0%; in test [14], 30%; in [15], 6%; in test [16], 10%; in test [17] it was 12%; in [18] it was 39%. The figures for the “%Inh” value in test [19] and in test [20] were 55% and 38%, respectively.
`CCC(=O)c1c(-c2ccccc2)c2cc(Cl)ccc2c(=O)n1Cc1cc(S(C)(=O)=O)n(CC(N)=O)n1`: the “%Inh” value in test [1], in [2], in [3], in test [4], in test [5] and in test [6] was 0% each time. The “%Inh” value in [7], in test [8], in test [9], in test [10], in [11] and in [12] was 0% throughout. The “%Inh” value is reported as 0% in [13]; 0% in test [14]; 0% in [15]; 0% in test [16]; 51% in test [17]; 0% in test [18]. For the same compound, the “%Inh” value in test [19] is 0%; in [20] it was 99%.
Consider `COc1ccc(-c2cc3c(C)nc(N)nc3n([C@H]3CC[C@H](OCCO)CC3)c2=O)cn1`, for which the “%Inh” value in [1] came to 5%; in test [2], 0%; in [3], 0%; in test [4], 0%; in test [5], 0%; in test [6], 0%. Moreover, the “%Inh” value in [7] is on record as 0%; in test [8], 0%; in test [9], 0%; in [10], 0%; in test [11] it was 24%; in test [12], 4%. Further, the “%Inh” value in test [13] came to 19%; in [14] it was 3%; in test [15], 0%; in test [16], 0%; in [17], 22%; in test [18] it was 0%. The “%Inh” value in test [19] and in [20] was 0% throughout.
For the compound `CCCNC(=O)Nc1ccc(Oc2ncnc3ccn(C)c23)cc1`, the “%Inh” value turned out to be 14% in [1]; 19% in test [2]; 0% in test [3]; 0% in test [4]; 17% in test [5]; 0% in test [6]. In addition, the “%Inh” value was 1% in test [7]; 0% in test [8]; 0% in test [9]; 0% in [10]; 31% in test [11]; 16% in [12]. Further, the “%Inh” value in test [13] was 0%; in test [14], 15%; in test [15], 5%; in test [16], 17%; in test [17], 0%; in test [18], 1%. In addition, the “%Inh” value in [19] and in [20] was 0% throughout.
In the case of `COc1cc2ncn(-c3cc(OCCCc4ccccc4)c(C(N)=O)s3)c2cc1OC` [GSK205189], the “%Inh” value in test [1] stood at 0%; in [2], 60%; in test [3], 28%; in [4] it was 0%; in test [5], 0%; in test [6], 13%. Further, the “%Inh” value in test [7] was determined as 0%; in test [8], 0%; in [9], 14%; in [10] it was 3%; in test [11], 13%; in test [12] it was 0%. Also, the “%Inh” value is given as 7% in [13]; 0% in [14]; 5% in test [15]; 0% in [16]; 0% in test [17]; 1% in test [18]. For the same compound, the “%Inh” value in test [19] came to 0%; in [20] it was 15%.
As to `Cc1ccccc1COc1cc(-n2cnc3cc(Cl)ccc32)sc1C(N)=O` [GW813349], the “%Inh” value in test [1] worked out at 12%; in test [2] it was 21%; in test [3] it was 62%; in [4] it was 18%; in test [5] it was 0%; in [6], 9%. For the same compound, the “%Inh” value in [7] amounted to 0%; in test [8] it was 0%; in test [9] it was 62%; in [10], 23%; in [11] it was 3%; in test [12], 22%. Further, the “%Inh” value in [13] is 3%; in [14], 17%; in [15], 13%; in [16], 0%; in test [17], 20%; in [18], 17%. Further, the “%Inh” value in test [19] is recorded as 0%; in test [20], 24%.
Turning to `O=C(NCCNc1ccnc(Nc2ccc(F)cc2)n1)Nc1ccc2c(c1)OCO2` [GSK1379882], the “%Inh” value in [1] turned out to be 9%; in test [2] it was 0%; in [3] it was 37%; in [4], 1%; in [5], 0%; in test [6] it was 0%. For the same compound, the “%Inh” value in test [7] was 3%; in test [8] it was 7%; in test [9], 14%; in [10], 0%; in test [11], 7%; in test [12], 16%. Also, the “%Inh” value is 7% in [13]; 0% in test [14]; 9% in test [15]; 12% in test [16]; 3% in [17]; 100% in [18]. The entries for the “%Inh” value in test [19] and in [20] were 0% and 22%, respectively.
Regarding `C[C@@H]1CC[C@H](C(=O)NC2CCCCC2)CN1c1cc(-c2ccc3c(N)n[nH]c3c2)nc(N)n1` [GSK2291363], the “%Inh” value in test [1] is given as 14%; in test [2], 0%; in [3] it was 50%; in test [4] it was 0%; in [5], 18%; in test [6], 30%. The “%Inh” value in [7] was 0%; in test [8], 0%; in [9], 25%; in [10], 0%; in test [11], 10%; in test [12], 34%. The “%Inh” value in test [13] worked out at 0%; in test [14], 28%; in test [15], 22%; in test [16], 7%; in [17] it was 11%; in [18], 9%. Besides, the “%Inh” value is reported as 0% in [19] and 34% in test [20].
In the case of `O=C(NCc1cccs1)c1cc(C(=O)c2c(Cl)cccc2Cl)c[nH]1` [GW823670], the “%Inh” value in [1] is reported as 0%; in [2], 0%; in [3], 37%; in [4] it was 31%; in [5] it was 0%; in test [6] it was 1%. Besides, the “%Inh” value in [7] was 0%; in test [8], 0%; in test [9] it was 3%; in [10] it was 0%; in test [11], 0%; in [12] it was 0%. Besides, the “%Inh” value in test [13] was 26%; in test [14] it was 0%; in test [15], 1%; in test [16], 1%; in test [17] it was 5%; in test [18], 0%. For the same compound, the “%Inh” value in test [19] and in test [20] was 0% throughout.
